Bioassay records: PubChem, several laboratories
AMPAR-TARP mod = modulates AMPAR-stargazin complexes; O88602+P19491; HEK293 GluA2+stargazin, membrane potential dye (FDSS), glutamate EC50; hits were called plate by plate, in both directions; calls only at 30 µM; hit rate 3.5% among 40,000; AID 1259245;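 active means any of four per-well response measures lying three or more SD from its plate-wide compound average, in either direction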
Target sequence (O88602 whole entry, looked up): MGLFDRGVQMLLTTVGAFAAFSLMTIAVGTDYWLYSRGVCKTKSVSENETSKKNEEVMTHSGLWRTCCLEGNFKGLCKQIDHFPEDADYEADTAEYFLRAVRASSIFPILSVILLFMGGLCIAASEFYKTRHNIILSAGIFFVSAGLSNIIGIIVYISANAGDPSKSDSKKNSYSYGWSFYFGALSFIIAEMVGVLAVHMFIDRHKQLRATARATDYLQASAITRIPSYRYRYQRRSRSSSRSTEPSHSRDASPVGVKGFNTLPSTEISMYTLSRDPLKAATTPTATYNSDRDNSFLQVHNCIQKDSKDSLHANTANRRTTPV
Target sequence (P19491 whole entry, looked up): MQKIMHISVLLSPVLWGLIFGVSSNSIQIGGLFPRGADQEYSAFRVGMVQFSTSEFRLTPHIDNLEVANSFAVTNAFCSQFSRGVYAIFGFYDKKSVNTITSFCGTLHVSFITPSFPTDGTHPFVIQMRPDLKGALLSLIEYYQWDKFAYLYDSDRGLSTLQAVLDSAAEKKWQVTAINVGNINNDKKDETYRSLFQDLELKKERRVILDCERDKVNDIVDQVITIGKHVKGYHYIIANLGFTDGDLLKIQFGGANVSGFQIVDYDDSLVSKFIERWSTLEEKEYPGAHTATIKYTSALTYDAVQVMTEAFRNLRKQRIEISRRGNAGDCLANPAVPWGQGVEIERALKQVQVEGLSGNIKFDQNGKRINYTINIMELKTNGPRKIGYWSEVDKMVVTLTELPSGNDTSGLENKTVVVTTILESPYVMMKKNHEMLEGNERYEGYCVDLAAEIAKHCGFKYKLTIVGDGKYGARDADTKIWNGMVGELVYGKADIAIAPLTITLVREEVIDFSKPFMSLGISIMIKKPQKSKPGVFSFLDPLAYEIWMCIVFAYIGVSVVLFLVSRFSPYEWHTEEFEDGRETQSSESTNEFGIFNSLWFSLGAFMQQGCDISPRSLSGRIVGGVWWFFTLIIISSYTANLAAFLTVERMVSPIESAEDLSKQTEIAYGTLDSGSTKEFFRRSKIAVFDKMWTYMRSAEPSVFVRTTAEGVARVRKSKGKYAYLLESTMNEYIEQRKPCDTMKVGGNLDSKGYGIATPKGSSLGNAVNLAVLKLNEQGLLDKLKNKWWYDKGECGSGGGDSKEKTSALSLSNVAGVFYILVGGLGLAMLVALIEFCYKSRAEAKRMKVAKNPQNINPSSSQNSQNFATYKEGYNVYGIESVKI
GIRK2 activator = Activators of human GIRK2-containing channels; HEK293 GIRK2/NPY4 cells, thallium flux fluorescence; activation (% efficacy), % for hits at 37.5 µM; 34,000 tested, under 10 active; AID 1259324;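 active means primary screen hit, no activity in plain HEK293 cells, and in GIRK2-only cells above 5% efficacy rising with concentration; inactive means the rest, including fluorescent compounds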;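 further: efficacy is normalized control-subtracted fluorescence 15 s after thallium addition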
Calls only; 0 = inactive; - = no result shown; + = active, no number. This is one part of a sample in which hits are shown more often than they occur.

SMILES | AMPAR-TARP mod | GIRK2 activator
COc1ccc(OC)c2c1sc(=NC(=O)c1cc(C)no1)n2C | 0 | 0
COc1ccc(CCC(=O)Nc2cc(-n3c(C)nc4ccccc4c3=O)ccc2F)cc1 | 0 | 0
O=S(=O)(Nc1ccc(Br)cc1)N1CCCCCC1 | + | -
Cc1ccc(C(=O)N2CCN(c3nc(C)cc(N4CCCC4)n3)CC2)cc1 | + | -
Cc1ccsc1C(O)CNS(=O)(=O)c1c(C)noc1C (stereo not given) | 0 | 0
C=CCNC(=O)CCCn1c(=S)[nH]c2ccc(Br)cc2c1=O | 0 | 0
COc1ccc(OC)c(N2CC(C(=O)Nc3ccc(F)cc3)CC2=O)c1 (stereo not given) | 0 | 0
COc1ccc(NC(=O)C(C)Sc2nnnn2-c2ccccc2)cc1 (stereo not given) | 0 | -
O=C(NCCCN1CCOC(c2ccccc2)C1)C(=O)Nc1ccc(C(F)(F)F)cc1 (stereo not given) | - | 0
COc1cccc(NC(=O)c2sccc2S(=O)(=O)N2CCN(c3ccc(Cl)cc3)CC2)c1 | - | 0
CC(C)Sc1cccc(C(=O)Nc2sccc2C(N)=O)c1 | + | -
CCOc1ccc(-n2nnnc2SC(C)C(=O)Nc2ccccc2F)cc1 (stereo not given) | + | -
COc1nn(C)cc1C(=O)NCC(O)(c1ccccc1)C1CC1 (stereo not given) | 0 | -
CCOc1ccc(CC(=O)Nc2ccc3c(c2)CCCN3S(=O)(=O)c2ccc(C)cc2)cc1 | + | -
COc1ccc(C(CNC(=O)C2CCCCC2)N2CCOCC2)cc1 (stereo not given) | + | -
Cc1ccc(-c2cc3c(=O)n(Cc4nc(-c5cccc(Cl)c5)no4)ccn3n2)cc1 | - | 0
CSc1ccccc1CN1CCC(CNC(=O)C(=O)Nc2ccccc2Cl)CC1 | + | 0
Cc1ccc(-c2nnc(NC(=O)c3ccc(S(=O)(=O)N4CCCCC4)cc3)o2)cc1C | 0 | 0
CCOc1ccccc1NC(=O)CSc1nnnn1-c1ccccc1C(F)(F)F | 0 | 0
O=C(CCc1ccccc1)NNC(=O)c1cccn(Cc2ccc(Cl)c(Cl)c2)c1=O | 0 | 0
C#CCSc1ccnc2c1c(=O)n(C)c(=O)n2C | 0 | -
CCCCN1CC(c2nc3ccccc3n2CCOc2ccccc2OC)CC1=O (stereo not given) | + | -
CSc1ccccc1NC(=O)C(=O)NCC1CCN(Cc2ccccc2)CC1 | 0 | 0
Cc1ccc(C(=O)Nc2nnc(-c3cccs3)o2)cc1C | 0 | -
O=C(Oc1ccccc1)N1CCC(CNS(=O)(=O)Cc2ccccc2)CC1 | 0 | 0
SMILES | AMPAR-TARP mod | GIRK2 activator
COCCNC(=O)C(=O)NCCN1CCC(c2cccs2)CC1 | 0 | 0
O=C(NCc1ccccc1Cl)C1CN(C(=O)c2c[nH]c3ccccc23)C1 | 0 | 0
O=C(NCCn1nc(-c2cccnc2)ccc1=O)Nc1ccc(C(F)(F)F)cc1 | - | 0
COc1ccc(S(=O)(=O)N2CCN(c3ccc(Nc4cccnc4)nn3)CC2)cc1 | + | 0
Cc1cccn2c(=O)c(C(=O)NCCCN3CCOCC3)c(O)nc12 | + | 0
Cc1cccn2c(=O)c(C=NCCO)c(NCc3ccco3)nc12 | + | -
Cc1cc(C(=O)Nc2nnc(-c3cc(C)n(C)n3)o2)nn1C | + | 0
Cc1ccc(C)c(C(=O)NCC(O)c2cccn2C)c1 (stereo not given) | 0 | 0
CN(C1(C)CCS(=O)(=O)C1)S(=O)(=O)c1ccc(Cl)c(Cl)c1 (stereo not given) | 0 | 0
O=S(=O)(NCC1CCN(C2CCCC2)CC1)c1ccc2c(c1)CCCC2 | + | 0
CCc1ccc(-c2cc3c(=O)n(Cc4nc(-c5cccc(C(F)(F)F)c5)no4)ccn3n2)cc1 | + | 0
O=C(NCCOc1ccc2nnc(-c3ccccc3)n2n1)Nc1cccs1 | + | 0
O=S(=O)(NCC(O)c1ccc(C(F)(F)F)cc1)c1ccccc1Cl (stereo not given) | 0 | 0
C=CCN1CC(c2nc3ccccc3n2Cc2cc(C)ccc2C)CC1=O (stereo not given) | + | -
COc1cccc(OCCn2c(CN3CCCCC3)nc3ccccc32)c1 | 0 | -
CC(=O)NCCc1nc2ccccc2n1Cc1c(C)c(C)cc(C)c1C | + | 0
COc1ccc(N2C(=O)CN(CCc3ccccc3OC)C3CS(=O)(=O)CC32)cc1 (stereo not given) | 0 | 0
CC(Oc1ccccc1F)C(=O)N1CCN(c2ccc3nnc(-c4ccco4)n3n2)CC1 (stereo not given) | + | 0
O=C(CSc1ccc(-c2ccco2)nn1)Nc1cc(Cl)ccc1Cl | 0 | 0
COc1cc(OC)cc(C(=O)Oc2c(S(=O)(=O)c3ccccc3)c(C)nn2C(C)(C)C)c1 | 0 | -
Cn1c(=O)c2c(SCC(=O)N3CCOCC3)ccnc2n(C)c1=O | + | -
Cc1cccc(Nc2ccc(N3CCN(C(=O)c4ccccc4)CC3)nn2)n1 | - | 0
COC(=O)c1sccc1S(=O)(=O)N(CC(=O)Nc1cccc(OC)c1)c1ccc(Cl)cc1 | + | 0
c1coc(CNc2nc(N3CCCCC3)nc3ccccc23)c1 | + | -
COc1ccc2nc(N(CCN3CCOCC3)C(=O)/C=C/c3cccc([N+](=O)[O-])c3)sc2c1 | + | 0
SMILES | AMPAR-TARP mod | GIRK2 activator
COc1ccc(C(CNC(=O)C(=O)NC2CCCC2)N2CCOCC2)cc1 (stereo not given) | 0 | 0
COc1ccc(CNC(=O)C(=O)Nc2ccc3c(c2)N(C(=O)C(C)C)CCC3)cc1 | 0 | 0
Cc1nnsc1C(=O)N1CCC(CNC(=O)C23CC4CC(CC(C4)C2)C3)CC1 | 0 | 0
Cc1cccc(N2CC(c3nc4ccccc4n3C(C)C)CC2=O)c1 (stereo not given) | 0 | -
CSc1cccc2sc(NC(=O)C3CCCCC3)nc12 | 0 | 0
O=C(c1ccc(S(=O)(=O)N2CCOCC2)cc1)N(C(=O)N1CCCCC1)c1ccc(Cl)cc1 | 0 | -
COc1ccccc1CNC(=O)CCc1csc(NC(=O)c2ccc(Cl)cc2)n1 | + | 0
CCOc1ccc(-n2nnnc2SC(C)C(=O)Nc2ccccc2C)cc1 (stereo not given) | 0 | -
Cc1ccc(NC(=O)CSc2ncc(S(=O)(=O)c3cccc(Cl)c3)c(=O)[nH]2)cc1F | 0 | -
Cn1c(=O)c2cc(C(=O)NCCc3ccccc3)sc2n(C)c1=O | 0 | 0
Cc1cc(C(=O)Nc2cccc(N3CCCC3=O)c2)ccc1[N+](=O)[O-] | + | 0
COc1ccc(S(=O)(=O)N2CCN(Cc3nnnn3-c3ccccc3)CC2)cc1OC | 0 | 0
Cc1onc(-c2ccccc2Cl)c1C(=O)NCC(O)(c1ccccc1)C1CC1 (stereo not given) | 0 | -
CCOC(=O)c1ccc(NC2OC(=O)c3c2ccc(OC)c3OC)cc1 (stereo not given) | 0 | -
COc1ccc(-c2nnc(NC(=O)C3CCCN3S(C)(=O)=O)o2)c(OC)c1 (stereo not given) | 0 | 0
COC(=O)c1sccc1S(=O)(=O)NCC1(O)CCOc2ccccc21 (stereo not given) | - | 0
O=C(c1ccccc1F)N1CCC(Cn2cccn2)CC1 | 0 | 0
O=C(CCc1ccccc1)Nc1ccc2c(c1)CN(S(=O)(=O)c1ccccc1)CC2 | 0 | 0
COc1cc(OC)cc(C(=O)Nc2nnc(-c3ccc(OC)cc3OC)o2)c1 | 0 | -
O=C1CCC(=O)N1NC(=O)C12CC3CC(CC(C3)C1)C2 | 0 | -
CCOC(=O)Cn1c(-c2ccccc2)cn2c3c(=O)n(C)c(=O)n(C)c3nc12 | 0 | -
CC(=O)c1cccc(NC(=O)CSc2nc3c(-c4ccccc4)c[nH]c3c(=O)n2C)c1 | - | 0
COc1cccc(-n2nnc3c(N4CCN(C(=O)c5ccc(Br)cc5)CC4)ncnc32)c1 | 0 | -
